Luciferase inh = inhibitors of firefly (Photinus pyralis) luciferase; purified P. pyralis luciferase, luminescence, biochemical; Potency, µM (doses to about 115 µM), most hits filed as inhibitors; AID 1347043; P08659; 76,000 tested, 2.5% active; further: nearly all actives have a fitted effect of over 65% in size
Target sequence (P08659 whole entry, looked up): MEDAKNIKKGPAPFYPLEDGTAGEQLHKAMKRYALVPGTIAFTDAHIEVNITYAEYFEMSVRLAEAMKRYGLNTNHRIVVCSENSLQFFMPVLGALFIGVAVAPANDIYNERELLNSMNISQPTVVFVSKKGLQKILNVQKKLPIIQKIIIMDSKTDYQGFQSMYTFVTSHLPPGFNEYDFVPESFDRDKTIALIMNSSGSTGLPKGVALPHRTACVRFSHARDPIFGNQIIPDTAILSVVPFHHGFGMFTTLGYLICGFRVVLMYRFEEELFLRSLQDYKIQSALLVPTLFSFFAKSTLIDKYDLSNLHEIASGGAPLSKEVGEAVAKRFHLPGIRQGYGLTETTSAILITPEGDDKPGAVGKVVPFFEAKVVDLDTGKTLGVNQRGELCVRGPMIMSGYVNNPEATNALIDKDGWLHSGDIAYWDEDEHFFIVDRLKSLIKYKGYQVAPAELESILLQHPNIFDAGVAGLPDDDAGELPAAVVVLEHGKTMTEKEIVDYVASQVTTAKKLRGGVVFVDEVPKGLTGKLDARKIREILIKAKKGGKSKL
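Cell-free enzyme assay, 10nM P. pyralis luciferase, luciferin and ATP each at 10uM. Inhibition profiled over a 6-point titration, read as luminescence.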
HEK293 viab = cell viability loss counter-screen. 150,000 tested, 0.12% active. Potency, µM (titrated, usually from 57.1 µM), inactives show at the top dose activity change, negative = cytotoxicity, hits mostly cytotoxic. HEK-293-SNCA-luc viability, GF-AFC fluorescence, 24 h. AID 1671193;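 further: 0% = DMSO-treated cells and -100% = medium-only wells without cells; nearly all actives have a fitted effect of over 30% in size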
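Cytotoxicity counterscreen: after 24 h compound treatment of genome-edited SNCA-luciferase HEK-293 cells, live-cell protease substrate GF-AFC read by fluorescence after 30 min; activity scaled between DMSO (0%) and medium-only (-100%), curves Hill-fitted.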
NIH3T3 tox = cytotoxic compounds in NIH 3T3 cells; NIH 3T3 viability, CellTiter-Glo ATP luminescence, 48-72 h; Potency, µM (highest dose often 96.7 µM), without a hit: at the top dose activity change, negative = cytotoxicity, actives largely listed as inhibitors; 94,000 tested, 4.3% active; AID 1345082; further: nearly all actives have a fitted effect of over 55% in size
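Cytotoxicity is measured as loss of cellular ATP: NIH 3T3 cells (400/well) are exposed to compound for 48 or 72 hr at 37 °C, then CellTiter-Glo luminescence is imaged after 10 min at room temperature.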
hNpr1 antagonist = blocks ANP-stimulated signaling of human Npr1 receptor | HEK293 hNpr1 GloSensor cGMP, ANP-stimulated luminescence | Potency, µM (titrated, usually from 46.3 µM), inactives show top-dose activity change, negative = inhibition, actives largely listed as inhibitors | 76,000 tested, 1.6% active | AID 1347048; calls by dose curve; further: nearly all actives have a fitted effect of over 60% in size
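HEK293 cells stably expressing human Npr1 and cGMP GloSensor pGS-40F, loaded 2 h with 2% GloSensor reagent, given compound 30 min at room temperature. Luminescence read before and 20 min after 0.1 nM hNppA.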
SNCA expr inh = SNCA gene expression inhibition; Potency, µM (titrated, usually from 57.2 µM), for inactives: at the top dose activity change, negative = inhibition, usual class: inhibitors; HEK-293 SNCA-luciferase knock-in, luminescence, 24 h; 140,000 tested, 0.17% active;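 further: plate controls were DMSO cells for no effect and cell-free wells for full effect; nearly all actives have a fitted effect of over 45% in size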
HEK293 tox = kills HEK 293 cells. HEK 293 viability, ATP luminescence (CellTiter-Glo), 48-72 h. Potency, µM (titrated, usually from 115 µM), for the others: at the highest dose activity change, negative = cytotoxicity, actives largely listed as inhibitors. 94,000 tested, 6.6% active. AID 1345083; further: nearly all actives have a fitted effect of over 60% in size
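qHTS cytotoxicity; HEK 293, 250 cells/well; compound pinned; 48 or 72 hr, 37 degree Celsius, 5% CO2, 95% humidity; CellTiter-Glo, 10 min RT; luminescence (ATP).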
Starred values were filed as active, the others as inactive; i = inactive; ? = inconclusive; nt = no result given; [ ] = remark or other dose. An excerpt weighted towards active compounds, which were near 7.4% of everything screened. Unless noted, the call rests on the fitted dose curve; in most records, active means well fitted curve in the direction sought with a large enough effect; inconclusive means small, poorly fitted or top-dose-only effect, or another doubt; inactive means no such curve, though single readings can be large; an effect the other way counts as inactive or inconclusive. Unless noted, on the % scale 0 is the no-effect control and ±100 the full control effect; potency means the concentration at half of the fitted maximal effect.

SMILES | Luciferase inh | HEK293 viab | NIH3T3 tox | hNpr1 antagonist | SNCA expr inh | HEK293 tox
O[C@@H]1CCC2CC1[C@@H](O)CN2Cc1ccc(-c2ccccc2)cc1 (stereo not given in full) | nt | nt | ? | nt | nt | 79µM*
COc1cccc(-c2cc(C3CCN(C(=O)c4cc(C)ccc4C)CC3)[nH]n2)c1 | i | -8% | ? | ? | 10% | 40µM*
O=C(NC1CCN(c2cn[nH]c(=O)c2)CC1)C1CCC1 | i | -8% | -17% | 2% | -7% | -13%
O=C(NC1CCCN(c2cc(-c3ccccc3)[nH]n2)C1)c1ccc(Br)cc1 (stereo not given) | i | -18% | 32µM* | -5% | 14% | 22µM*
O=C1NC(=NC2CCCC2)C2(CCN([S+](=O)([O-])c3cccc(C(F)(F)F)c3)CC2)N1c1cccnc1 | nt | 3% | -28% | nt | 7% | i
CNC(=O)[C@@H]1C[C@@H](Nc2ncnc(Oc3cccnc3C)c2C)CN1C | i | 1% | i | 0% | ? | 2%
COc1ccc(NC(=O)N[C@H]2[C@H](O)[C@@H](Oc3ccccc3)[C@@H]3OC[C@H]2O3)cc1 | i | 5%[87.6 µM] | -18%[174 µM] | -2%[70.6 µM] | -14%[87.6 µM] | ?
COC[C@H]1NC(=O)CC[C@H]1C(=O)NCc1ccccc1OC | i | -5% | ? | -2% | 15% | ?
O=C1CCN(CC(O)Cc2ccccc2)c2ccc(F)cc2CN1Cc1ccccc1 (stereo not given) | nt | nt | ? | nt | nt | 32µM*
C#CCNC(=O)c1cc(-c2ccccc2OC)nc2c1cnn2C | nt | -2% | -20% | nt | -14% | -18%
COc1ccc(C(=O)NC2CCN(Cc3cccc(-c4ccccc4OC)c3)CC2)cc1 | nt | nt | ? | nt | nt | 22µM*
Cc1cccc(C(=O)N2CCC(c3nc(C4CCOCC4)no3)C2)c1 (stereo not given) | i | -6% | -11% | 20% | 10% | -5%
O=C1[C@@H]2C[C@@H](CN2Cc2ccc(Cl)cc2)Oc2ccccc2N1CC1CC1 | i | ? | 89µM* | -30%[70.6 µM] | ? | 89µM*
CCn1cc(S(=O)(=O)N2CC(N(C3CCOCC3)S(C)(=O)=O)C2)cn1 | i | 8% | -5% | 0% | -7% | -2%
O=C(c1ccccc1)N1CCc2nc(C3CC3)nc(-c3ccc(Cl)cc3)c2C1 | nt | ? | -34% | nt | -4% | ?
COc1cccc(CNC(=O)C2CCCN2C(=O)c2cccc(-c3ccccn3)c2)c1 (stereo not given) | nt | -3% | -10% | nt | 3% | i
COc1cccc(-c2cc3c(ccn3CC3CCN(C)CC3)c(N3CCOCC3)n2)c1 | i | -28%[87.6 µM] | 25µM* | 0%[70.6 µM] | ? | 63µM*
O=C(CCc1ccccc1)N1CC(Oc2ccccc2-c2nc(-c3ccccc3)no2)C1 | nt | -33% | 35µM* | nt | 4% | 40µM*
Cc1ccc(-c2cn3c(n2)CO[C@@H](CNC(=O)NCc2ccccc2)C3)cc1 | 71µM* | 3%[87.6 µM] | -17%[138 µM] | 0%[70.6 µM] | -16%[87.6 µM] | ?
CC(C)c1nc2c(c(-c3ccc(O)cc3)n1)CN(Cc1ccc(OC(F)(F)F)cc1)CC2 | i | 7% | 22µM* | 0% | -15% | 22µM*
O=C(C1CC1)N1CCN(c2nccc(Nc3ccccc3F)n2)CC1 | nt | 1%[87.6 µM] | ? | nt | 136%[87.6 µM] | 63µM*
CN(C)c1ccc(C(=O)NC2CCCN(c3cc(-c4ccccc4)[nH]n3)C2)cc1 (stereo not given) | 28µM* | -26% | ? | -14% | 29% | ?
O=C(c1cccc(O)c1)N1CCCC(CCc2cccc(C(F)(F)F)c2)C1 (stereo not given) | i | -13% | ? | 2% | 8% | 40µM*

Source: PubChem BioAssay (National Center for Advancing Translational Sciences (NCATS))
